# The sample as a whole holds a higher share of the strongest signals than the screen did.
# Columns and labels:
# Test in all cases: glycan array binding signal (z-score within array); higher = stronger binding
# Conditions in all cases: glycan notation: IUPAC condensed, linker removed; mutation: Q318A
# [1] = target: Fuc(a1-2)Gal(b1-3)GalNAc(b1-4)[Neu5Ac(a2-3)]Gal(b1-4)Glc
# Outline: (§1)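 Glycan array data came from 3228 arrays in the Consortium for Functional Glycomics database, and only arrays with an available protein sequence were kept. Glycan names were put into IUPAC-condensed notation, and columns mapping to the same glycan were averaged. The binding signal is a within-array Z-score, averaged across arrays of one protein sequence run at different concentrations or buffers and across linkers. A negative Z-score can be read as non-binding.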
# [2] = target: Fuc(a1-2)Gal(b1-3)GlcNAc(b1-3)[Fuc(a1-2)Gal(b1-3)GlcNAc(b1-6)]GalNAc
# Outline: as §1
# [3] = target: Fuc(a1-2)Gal(b1-4)Fuc(a1-3)]GlcNAc(b1-2)Man(a1-3)[Fuc(a1-2)Gal(b1-4)[Fuc(a1-3)]GlcNAc(b1-2)Man(a1-6)]Man(b1-4)GlcNAc(b1-4)GlcNAc
# Outline: as §1
# [4] = target: Fuc(a1-2)Gal(b1-4)GlcNAc
# Outline: as §1
# [5] = target: Fuc(a1-2)Gal(b1-4)GlcNAc(b1-2)Man(a1-3)[Fuc(a1-2)Gal(b1-4)GlcNAc(b1-2)Man(a1-6)]Man(b1-4)GlcNAc(b1-4)GlcNAc
# Outline: as §1
# [6] = target: Fuc(a1-2)Gal(b1-4)GlcNAc(b1-3)Gal(b1-4)GlcNAc(b1-2)Man(a1-3)[Fuc(a1-2)Gal(b1-4)GlcNAc(b1-3)Gal(b1-4)GlcNAc(b1-2)Man(a1-6)]Man(b1-4)GlcNAc(b1-4)GlcNAc
# Outline: as §1
# [7] = target: Fuc(a1-2)[Gal(a1-3)]Gal(b1-4)GlcNAc(b1-2)Man(a1-3)[Fuc(a1-2)[Gal(a1-3)]Gal(b1-4)GlcNAc(b1-2)Man(a1-6)]Man(b1-4)GlcNAc(b1-4)GlcNAc
# Outline: as §1
# [8] = target: Fuc(a1-2)[GalNAc(a1-3)]Gal(b1-4)GlcNAc(b1-2)Man
# Outline: as §1
# [9] = target: Fuc(a1-2)[GalNAc(a1-3)]Gal(b1-4)GlcNAc(b1-3)Gal(b1-4)GlcNAc
# Outline: as §1
# [10] = target: Fuc(a1-2)[GalNAc(a1-3)]Gal(b1-4)GlcNAc(b1-3)GalNAc
# Outline: as §1
# [11] = target: Fuc(a1-3)[Gal(b1-4)]GlcNAc6S
# Outline: as §1
# [12] = target: Gal(a1-3)Gal(b1-4)GlcNAc
# Outline: as §1
# [13] = target: Gal(a1-4)Gal(b1-4)Glc
# Outline: as §1
# [14] = target: Gal(b1-3)GalNAc(b1-4)Gal(b1-4)Glc
# Outline: as §1
# [15] = target: Gal(b1-3)GlcNAc(b1-3)Gal(b1-4)GlcNAc(b1-3)Gal(b1-4)GlcNAc(b1-2)[Gal(b1-3)GlcNAc(b1-3)Gal(b1-4)GlcNAc(b1-3)Gal(b1-4)GlcNAc(b1-6)]Man(a1-6)[Gal(b1-3)GlcNAc(b1-3)Gal(b1-4)GlcNAc(b1-3)Gal(b1-4)GlcNAc(b1-2)Man(a1-3)]Man(b1-4)GlcNAc(b1-4)[Fuc(a1-6)]GlcNAc
# Outline: as §1
# [16] = target: Gal(b1-3)GlcNAc(b1-6)Gal(b1-4)GlcNAc
# Outline: as §1
# [17] = target: Gal(b1-3)GlcNAc(b1-6)[Gal(b1-3)]GalNAc
# Outline: as §1
# [18] = target: Gal(b1-4)Gal
# Outline: as §1
# [19] = target: Gal(b1-4)GlcNAc(b1-2)Man
# Outline: as §1
# [20] = target: Gal(b1-4)GlcNAc(b1-2)Man(a1-3)[Gal(b1-4)GlcNAc(b1-2)Man(a1-6)][GlcNAc(b1-4)]Man(b1-4)GlcNAc(b1-4)[Fuc(a1-6)]GlcNAc
# Outline: as §1
# [21] = target: Gal(b1-4)GlcNAc(b1-3)Gal(b1-4)GlcNAc(b1-3)Gal(b1-4)GlcNAc(b1-2)[Gal(b1-4)GlcNAc(b1-3)Gal(b1-4)GlcNAc(b1-3)Gal(b1-4)GlcNAc(b1-6)]Man(a1-6)[Gal(b1-4)GlcNAc(b1-3)Gal(b1-4)GlcNAc(b1-3)Gal(b1-4)GlcNAc(b1-2)Man(a1-3)]Man(b1-4)GlcNAc(b1-4)[Fuc(a1-6)]GlcNAc
# Outline: as §1
# [22] = target: Gal(b1-4)GlcNAc(b1-3)Gal(b1-4)GlcNAc(b1-3)Gal(b1-4)GlcNAc(b1-3)Gal(b1-4)GlcNAc(b1-3)Gal(b1-4)GlcNAc(b1-2)Man(a1-3)[Gal(b1-4)GlcNAc(b1-3)Gal(b1-4)GlcNAc(b1-3)Gal(b1-4)GlcNAc(b1-3)Gal(b1-4)GlcNAc(b1-3)Gal(b1-4)GlcNAc(b1-2)Man(a1-6)]Man(b1-4)GlcNAc(b1-4)[Fuc(a1-6)]GlcNAc
# Outline: as §1
# [23] = target: GalNAc(a1-3)GalNAc
# Outline: as §1
# [24] = target: GalNAc(b1-4)Gal(b1-4)Glc
# Outline: as §1
# [25] = target: GalNAc(b1-4)GlcNAc
# Outline: as §1
# [26] = target: Glc(a1-6)Glc(a1-6)Glc(a1-6)Glc
# Outline: as §1
# [27] = target: GlcNAc(b1-2)Man(a1-3)[GlcNAc(b1-2)Man(a1-6)]Man(b1-4)GlcNAc(b1-4)GlcNAc
# Outline: as §1
# [28] = target: GlcNAc(b1-2)[GlcNAc(b1-6)]Man(a1-6)[GlcNAc(b1-2)Man(a1-3)]Man(b1-4)GlcNAc(b1-4)[Fuc(a1-6)]GlcNAc
# Outline: as §1
# [29] = target: GlcNAc(b1-3)Gal(b1-4)GlcNAc(b1-6)[GlcNAc(b1-3)Gal(b1-3)]GalNAc
# Outline: as §1
# [30] = target: GlcNAc(b1-4)GlcNAc(b1-4)GlcNAc
# Outline: as §1
# [31] = target: GlcNAc(b1-6)Gal(b1-4)GlcNAc
# Outline: as §1
# [32] = target: Kdn(a2-3)Gal(b1-3)GalNAc
# Outline: as §1
# [33] = target: Man(a1-3)[Man(a1-6)]Man(a1-6)[Man(a1-3)]Man
# Outline: as §1
# [34] = target: Neu5Ac(a2-3)Gal(b1-3)GalNAc(b1-4)Gal(b1-4)Glc
# Outline: as §1
# [35] = target: Neu5Ac(a2-3)Gal(b1-3)GlcNAc(b1-2)[Neu5Ac(a2-3)Gal(b1-3)GlcNAc(b1-4)]Man(a1-6)[Neu5Ac(a2-3)Gal(b1-3)GlcNAc(b1-2)Man(a1-3)]Man(b1-4)GlcNAc(b1-4)GlcNAc
# Outline: as §1
# [36] = target: Neu5Ac(a2-3)Gal(b1-4)GlcNAc
# Outline: as §1
# [37] = target: Neu5Ac(a2-3)Gal(b1-4)GlcNAc(b1-2)Man
# Outline: as §1
# [38] = target: Neu5Ac(a2-3)Gal(b1-4)GlcNAc(b1-3)[Neu5Ac(a2-3)Gal(b1-4)GlcNAc(b1-6)]GalNAc
# Outline: as §1
# [39] = target: Neu5Ac(a2-3)Gal(b1-4)GlcNAc(b1-6)[Gal(b1-3)]GalNAc
# Outline: as §1
# [40] = target: Neu5Ac(a2-3)Gal(b1-4)[Fuc(a1-3)]GlcNAc(b1-2)Man
# Outline: as §1
# [41] = target: Neu5Ac(a2-3)Gal(b1-4)[Fuc(a1-3)]GlcNAc(b1-6)[Neu5Ac(a2-3)Gal(b1-3)]GalNAc
# Outline: as §1
# [42] = target: Neu5Ac(a2-6)Gal(b1-4)GlcNAc(b1-2)Man(a1-3)[Gal(b1-4)GlcNAc(b1-2)Man(a1-6)]Man(b1-4)GlcNAc(b1-4)GlcNAc
# Outline: as §1
# [43] = target: Neu5Ac(a2-6)Gal(b1-4)GlcNAc(b1-2)Man(a1-3)[Man(a1-6)]Man(b1-4)GlcNAc(b1-4)GlcNAc
# Outline: as §1
# [44] = target: Neu5Ac(a2-6)Gal(b1-4)GlcNAc(b1-2)[Neu5Ac(a2-6)Gal(b1-4)GlcNAc(b1-4)]Man(a1-3)[GlcNAc(b1-4)][Neu5Ac(a2-6)Gal(b1-4)GlcNAc(b1-2)[Neu5Ac(a2-6)Gal(b1-4)GlcNAc(b1-6)]Man(a1-6)]Man(b1-4)GlcNAc(b1-4)GlcNAc
# Outline: as §1
# [45] = target: Neu5Ac(a2-6)Gal(b1-4)GlcNAc(b1-3)Gal(b1-4)GlcNAc
# Outline: as §1
# [46] = target: Neu5Ac(a2-6)GlcNAc(b1-4)GlcNAc(b1-4)GlcNAc
# Outline: as §1
# [47] = target: Neu5Gc(a2-6)GalNAc
# Outline: as §1
binder,measurement,setting,value
"SUN4 (Saccharomyces cerevisiae), P53616 (protein) MGSSHHHHHHSSGLVPRGSHNGSIYGDLADFSGPYEKFEDGTIPCGQFPSGQGVIPISWLDEGGWSGVENTDTSTGGSCKEGSYCSYACQPGMSKTQWPSDQPSDGRSIGGLLCKDGYLYRSNTDTDYLCEWGVDAAYVVSELSNDVAICRTDYPGTENMVIPTYVQAGDSLPLTVVDQDTYYTWQGLKTSAAYYVNNAGISVEDACVWGSSSSGVGNWAPLNFGAGSSDGVAYLSLIPNPNNGNALNFNVKIVAADDSSTVNGECIYENGSFSGGSDGCTVSVTAGKAKFVLYN",glycan array binding signal (z-score),[1],-0.245
same,glycan array binding signal (z-score),[2],0.442
same,glycan array binding signal (z-score),[3],2.65
same,glycan array binding signal (z-score),[4],-0.67
same,glycan array binding signal (z-score),[5],-0.18
same,glycan array binding signal (z-score),[6],1.88
same,glycan array binding signal (z-score),[7],-0.077
same,glycan array binding signal (z-score),[8],-0.198
same,glycan array binding signal (z-score),[9],0.152
same,glycan array binding signal (z-score),[10],0.641
same,glycan array binding signal (z-score),[11],0.316
same,glycan array binding signal (z-score),[12],-0.246
same,glycan array binding signal (z-score),[13],2.25
same,glycan array binding signal (z-score),[14],-0.46
same,glycan array binding signal (z-score),[15],2.21
same,glycan array binding signal (z-score),[16],-0.212
same,glycan array binding signal (z-score),[17],-0.256
same,glycan array binding signal (z-score),[18],-0.573
same,glycan array binding signal (z-score),[19],0.857
same,glycan array binding signal (z-score),[20],-0.281
same,glycan array binding signal (z-score),[21],1.61
same,glycan array binding signal (z-score),[22],2.04
same,glycan array binding signal (z-score),[23],-1.37
same,glycan array binding signal (z-score),[24],1.66
same,glycan array binding signal (z-score),[25],0.304
same,glycan array binding signal (z-score),[26],0.21
same,glycan array binding signal (z-score),[27],-0.045
same,glycan array binding signal (z-score),[28],2.54
same,glycan array binding signal (z-score),[29],0.161
same,glycan array binding signal (z-score),[30],0.057
same,glycan array binding signal (z-score),[31],-0.7
same,glycan array binding signal (z-score),[32],-0.503
same,glycan array binding signal (z-score),[33],1.55
same,glycan array binding signal (z-score),[34],1.67
same,glycan array binding signal (z-score),[35],1.64
same,glycan array binding signal (z-score),[36],-0.355
same,glycan array binding signal (z-score),[37],0.689
same,glycan array binding signal (z-score),[38],2.5
same,glycan array binding signal (z-score),[39],-0.111
same,glycan array binding signal (z-score),[40],-0.965
same,glycan array binding signal (z-score),[41],3.41
same,glycan array binding signal (z-score),[42],-0.494
same,glycan array binding signal (z-score),[43],-1
same,glycan array binding signal (z-score),[44],-0.64
same,glycan array binding signal (z-score),[45],-0.838
same,glycan array binding signal (z-score),[46],-0.241
same,glycan array binding signal (z-score),[47],-0.69
